# Out of some 66,000 compounds screened, about 960 (1.5%) showed an effect of 50% or more. Only a selection was taken, and strong results are over-represented in it overall.
# Test system: Trypanosoma brucei
# Assay: Trypanosoma brucei 72 hour study
# Type: functional, organism-based
# Parameters: scale not given: in the data most compounds retested in dose-response had high values
smiles,measurement,setting,value
Cc1nnc2n1CCN(C(=O)CN(C)Cc1ccccc1)C2,Percent Effect,"30.3 µM, […]",-14.91%
O=C(NCC1CCOCC1)[C@@H]1CC[C@@H]2[C@@H](CCN2Cc2ccncc2)O1.O=C(O)C(F)(F)F.O=C(O)C(F)(F)F,Percent Effect,"30.3 µM, […]",-62.66%
CCc1noc(CCC(=O)N[C@@H]2CC[C@@H](n3ccnc3C)[C@@H]2O)n1,Percent Effect,"30.3 µM, […]",-7.313%
O=C(O)C(F)(F)F.c1coc(CN2CCO[C@H]3[C@H](OCC4CC4)CC[C@@H]32)c1,Percent Effect,"30.3 µM, […]",0.4404%
Oc1ccc(Br)c(CNc2cccc(-c3nnc[nH]3)c2)c1,Percent Effect,"30 µM, 30.03 µM",56.16%
c1cc(NCc2ccsc2)cc(-c2nnc[nH]2)c1,Percent Effect,"30 µM, 30.03 µM",-50.24%
Oc1c(F)cc(CNc2cccc(-c3nnc[nH]3)c2)cc1F,Percent Effect,"30 µM, 30.03 µM",-51.33%
CCCc1nc2c(c(C)c(C)n2Cc2ccncc2)c(N)c1CC,Percent Effect,"30.3 µM, […]",11.66%
CCCc1nc2c(c(C)c(C)n2Cc2cccnc2)c(N)c1CC,Percent Effect,"30.3 µM, […]",26.57%
CCCc1nc2c(c(C)c(C)n2Cc2ccccn2)c(N)c1CC,Percent Effect,"30.3 µM, […]",99.32%
COc1cccc(-c2noc(C3CCN(Cc4ccc(C)cc4)C3)n2)c1.Cl (configuration not stated),Percent Effect,"30.3 µM, […]",4.598%
Cc1nc(=O)c2ccccc2n1C1=CCN(CC(=O)N2CCCC2)CC1,Percent Effect,"30.3 µM, […]",9.131%
COc1cc(C(=O)N2CCCS2(=O)=O)cc(Cl)c1OC,Percent Effect,"30 µM, 30.03 µM",-12.01%
CCN1CCC2(CC1)OCCN2C(=O)c1cc(Cl)c(OC)c(Cl)c1.Cl,Percent Effect,"30 µM, 30.03 µM",89.37%
CCN1CCC2(CC1)OCCN2C(=O)c1ccc(OC)c(Cl)c1.Cl,Percent Effect,"30 µM, 30.03 µM",50.46%
COCC1CC2(CCN(C(=O)c3ccc(OC)c(Cl)c3)CC2)CO1 (configuration not stated),Percent Effect,"30 µM, 30.03 µM",-6.719%
CCCOc1c(Cl)cc(C(=O)N2CCOC23CCN(C)CC3)cc1Cl,Percent Effect,"30 µM, 30.03 µM",-15.42%
COc1ccc(C(=O)N2C[C@@H](CN3CCCCC3)[C@@H](CO)C2)cc1Cl,Percent Effect,"30 µM, 30.03 µM",22.63%
COc1ccc(-c2cc3nn(CC(=O)NC(C)C)c(=O)n3c(C)n2)cc1,Percent Effect,"30 µM, 30.03 µM",-13.21%
Cc1cc(C)cc(CN2CCN(Cc3cccc(CCN)c3)CC2=O)c1,Percent Effect,"30 µM, 30.03 µM",35.33%
CCc1cc(CN2C[C@H]3CC[C@@H]2CN(C2Cc4ccccc4C2)C3)on1,Percent Effect,"30 µM, 30.03 µM",10.13%
Cc1nnc(CN2CCCC2c2ccsc2)o1 (configuration not stated),Percent Effect,"30.3 µM, […]",-40.61%
Cc1nnc(CN2CCCC2c2ccc(Cl)c(Cl)c2)o1 (configuration not stated),Percent Effect,"30.3 µM, […]",3.085%
Cc1nnc(CN2CCCC2c2ccc(C(C)(C)C)cc2)o1 (configuration not stated),Percent Effect,"30.3 µM, […]",86.15%
Cc1ccc(CN(CCCn2ccnc2)Cc2cc(F)ccc2F)s1.O=C(O)CC(O)(CC(=O)O)C(=O)O,Percent Effect,"30.3 µM, […]",-12.95%
Cc1ccccc1-n1cnnc1SCC1CCCCO1 (configuration not stated),Percent Effect,"30 µM, 30.03 µM",69.07%
Cc1ccccc1-n1cnnc1SCC(=O)NCC1CCCO1 (configuration not stated),Percent Effect,"30 µM, 30.03 µM",-21.19%
Cc1ccccc1-n1cnnc1SCCOCC1CCCO1 (configuration not stated),Percent Effect,"30 µM, 30.03 µM",-22.78%
O=C(CCc1cccs1)N1CCCC(n2ccnc2)C1 (configuration not stated),Percent Effect,10 µM,-23.55%
same,Percent Effect,"30.3 µM, […]",37.83%
Cc1cc(NC(=O)N2CCCC2C(C)(C)O)c2ncccc2c1 (configuration not stated),Percent Effect,"30 µM, 30.03 µM",-36.24%
Cc1cc(NC(=O)NC2CCN(C(C)C)CC2)c2ncccc2c1,Percent Effect,"30 µM, 30.03 µM",56.47%
Cc1cc(NC(=O)N2CCCC2C(=O)NC2CC2)c2ncccc2c1 (configuration not stated),Percent Effect,"30 µM, 30.03 µM",-28.65%
Cl.c1cn(-c2cncc(C3CCNCC3)n2)cn1,Percent Effect,"30.3 µM, […]",-40.04%
CN(C)C(=O)CN1CCC2(COCc3cnc(-c4cccnc4)nc32)C1.O=C(O)C(F)(F)F.O=C(O)C(F)(F)F (configuration not stated),Percent Effect,"30.3 µM, […]",-72.36%
CN(C)C(=O)c1n[nH]c2c1CN(CC1CCCCC1)C2.O=C(O)C(F)(F)F.O=C(O)C(F)(F)F,Percent Effect,"30.3 µM, […]",-36.34%
CC(C)(C)CCN1CCN(c2snc(Cl)c2C#N)CC1,Percent Effect,"30.3 µM, […]",100.4%
N#Cc1c(Cl)nsc1N1CCN(CC2CC2)CC1,Percent Effect,"30.3 µM, […]",-23.59%
N#Cc1c(Cl)nsc1NCc1ccc(N2CCC(CO)CC2)cc1,Percent Effect,"30 µM, 30.03 µM",-28.26%
CC(=O)N1CCN(C(=O)CCNc2snc(Cl)c2C#N)CC1,Percent Effect,"30 µM, 30.03 µM",-13.74%
CC(=O)N1CCN(CCNc2snc(Cl)c2C#N)CC1,Percent Effect,"30 µM, 30.03 µM",1.028%
N#Cc1c(Cl)nsc1N1CCN(CC2CCCCC2)CC1,Percent Effect,"30.3 µM, […]",100.2%
CC(C)COCC1CN(C(=O)c2cscn2)Cc2ncn(C)c21.O=C(O)C(F)(F)F (configuration not stated),Percent Effect,"30.3 µM, […]",-83.42%
CN(C)CCOCc1cncc2c1CCN(Cc1ccccn1)C2.O=C(O)C(F)(F)F.O=C(O)C(F)(F)F.O=C(O)C(F)(F)F,Percent Effect,"30.3 µM, […]",-28.23%
Cc1nc(CN2CC[C@H]3[C@@H]2CCC(=O)N3c2cnn(C)c2)cs1.O=C(O)C(F)(F)F,Percent Effect,"30.3 µM, […]",-10.95%
Cc1ccc(CN(CCCn2ccnc2)Cc2c[nH]nc2C(C)(C)C)s1.O=C(O)CC(O)(CC(=O)O)C(=O)O,Percent Effect,"30.3 µM, […]",-172%
Cc1ccc(C(NC(=O)C2CC2)c2cccc(S(C)(=O)=O)c2)cc1 (configuration not stated),Percent Effect,"30 µM, 30.03 µM",-25.5%
CN(C)C(=O)CCNC(=O)Nc1sc2ccccc2c1Cl,Percent Effect,"30.3 µM, […]",-534.4%
CS(=O)(=O)CCNC(=O)Nc1sc2ccccc2c1Cl,Percent Effect,"30.3 µM, […]",-157.9%
CN(C)CC(C)(O)CNC(=O)Nc1sc2ccccc2c1Cl (configuration not stated),Percent Effect,"30.3 µM, […]",103.3%
Cn1nc(COCC2CC2)c2c1CCN(Cc1cccs1)C2.O=C(O)C(F)(F)F,Percent Effect,"30.3 µM, […]",-72.61%
O=C(O)C(F)(F)F.c1cncc(N2CCCn3nnc(COCC4CC4)c3C2)c1,Percent Effect,"30.3 µM, […]",-2.195%
CN(C)CCN1C(=O)CCCC12CCCN(C(=O)c1cc[nH]n1)C2.O=C(O)C(F)(F)F (configuration not stated),Percent Effect,"30.3 µM, […]",-2.017%
CCOc1ncccc1CNC(=O)NC(C)Cn1cccn1 (configuration not stated),Percent Effect,10 µM,-0.2891%
same,Percent Effect,"30.3 µM, […]",0.8601%
Cc1nc(C)n(C2CCCN(C(=O)c3ccc(F)cc3F)C2)n1 (configuration not stated),Percent Effect,"30 µM, 30.03 µM",1.062%
Cc1cc(C)n(C2CCCN(C(=O)c3ccc(F)cc3F)C2)n1 (configuration not stated),Percent Effect,"30 µM, 30.03 µM",59.51%
Cc1cc(C)n(C2CCCN(C(=O)c3cccc(F)c3F)C2)n1 (configuration not stated),Percent Effect,"30 µM, 30.03 µM",-91.58%
Cn1cc(N2C(=O)CC[C@@H]3[C@H]2CCN3CC2CCOCC2)cn1.O=C(O)C(F)(F)F,Percent Effect,"30.3 µM, […]",-7.648%
CC(=O)N1CCC2(CCN(Cc3ccccn3)C2=O)C1.O=C(O)C(F)(F)F (configuration not stated),Percent Effect,"30 µM, 30.03 µM",1.584%
Clc1cc(Cl)cc(CN2CCC(NCc3ncc[nH]3)CC2)c1,Percent Effect,"30.3 µM, […]",-65.03%
Clc1cc(Cl)cc(CN2CCC(NCc3cc[nH]n3)CC2)c1,Percent Effect,"30.3 µM, […]",90.13%
Clc1cccc(N2CCC(NCc3cc[nH]n3)C2)c1 (configuration not stated),Percent Effect,"30 µM, 30.03 µM",15.76%
Cc1ccc(CN2CCc3ncc(CNC(=O)C4CCC4)n3CC2)o1.O=C(O)C(F)(F)F,Percent Effect,"30.3 µM, […]",-36.54%
CCC(C)(C)n1nnnc1C(c1cccs1)N1CCCCC1 (configuration not stated),Percent Effect,"30.3 µM, […]",13.9%
Cc1noc(C)c1C(=O)NCC(C)N1CCc2ccccc21 (configuration not stated),Percent Effect,10 µM,-61.25%
CCC(C)(C)n1nnnc1C(c1cccs1)N1CCc2ccccc21 (configuration not stated),Percent Effect,"30.3 µM, […]",72.61%
CCC(C)(C)n1nnnc1C(c1cccs1)N1CCc2ccccc2C1 (configuration not stated),Percent Effect,"30.3 µM, […]",99.92%
CCC(CNC(=O)c1ccccn1)N1CCc2ccccc2C1 (configuration not stated),Percent Effect,"30 µM, 30.03 µM",-43.95%
COc1ccc(-c2n[nH]c(C)c2CC(=O)N2CCOCC2)cc1,Percent Effect,"30 µM, 30.03 µM",6.943%
CNC(=O)c1cc2c(nc1NCC1CC1)CCN(S(C)(=O)=O)CC2.O=C(O)C(F)(F)F,Percent Effect,"30 µM, 30.03 µM",-3.721%
Cc1csc(C(=O)N2CC[C@H](Oc3cccnc3C)[C@@H](O)CC2)c1,Percent Effect,"30.3 µM, […]",-24.66%
COc1ccc(CN2CCn3cccc3C2C)cc1F (configuration not stated),Percent Effect,"30 µM, 30.03 µM",11.74%
CC(C)c1ccc(CN2C(=O)C3(CCNCC3)Nc3ccccc32)cc1,Percent Effect,"30 µM, 30.03 µM",101.9%
C=Cc1ccc(CN2C(=O)C3(CCNCC3)Nc3ccccc32)cc1,Percent Effect,"30 µM, 30.03 µM",-41.13%
NC(=O)c1ccc(CN2C(=O)C3(CCNCC3)Nc3ccccc32)cc1,Percent Effect,"30 µM, 30.03 µM",8.328%
N#Cc1cccc(CN2C(=O)C3(CCNCC3)Nc3ccccc32)c1,Percent Effect,"30 µM, 30.03 µM",83.34%
N#Cc1cccc(CN2C(=O)c3ccccc3CS2(=O)=O)c1,Percent Effect,"30 µM, 30.03 µM",-36.86%
CN1CC2(CCN(Cc3cccc(C#N)c3)CC2)CC1=O,Percent Effect,"30 µM, 30.03 µM",-2.169%
O=C(O)C(F)(F)F.O=C(O)C(F)(F)F.c1cc(CN2Cc3nccn3CC(Cn3cncn3)C2)ccn1 (configuration not stated),Percent Effect,"30 µM, 30.03 µM",-13.09%
CNC(=O)CN1CCc2c(CNc3nccs3)n[nH]c2C1.O=C(O)C(F)(F)F,Percent Effect,"30 µM, 30.03 µM",-11.16%
Cc1cc(N(C)CC2COc3ccccc3O2)nc(N)n1 (configuration not stated),Percent Effect,"30.3 µM, […]",-9.48%
CCN1CC(CN(C)c2cc(C)nc(N)n2)Oc2ccccc21 (configuration not stated),Percent Effect,"30.3 µM, […]",98.13%
Cc1cc(N(C)CC2COc3ccccc3O2)nc(C)n1 (configuration not stated),Percent Effect,"30.3 µM, […]",-13.97%
CC(C)CS(=O)(=O)N1C[C@H]2C[C@H](C(=O)Nc3cccnc3)[C@@H](C1)O2,Percent Effect,"30 µM, 30.03 µM",-5.396%
COCCO[C@H]1CCN(c2ccc(C)nn2)[C@H]1Cc1cccnc1.O=C(O)C(F)(F)F.O=C(O)C(F)(F)F,Percent Effect,"30.3 µM, […]",-12.33%
COc1cc(N2C[C@@H]3COC[C@]3(COCc3ccccn3)C2)ncn1.O=C(O)C(F)(F)F.O=C(O)C(F)(F)F,Percent Effect,"30 µM, 30.03 µM",-23.44%
COc1cc(N2C[C@@H]3COC[C@]3(COc3ccccn3)C2)ncn1.O=C(O)C(F)(F)F.O=C(O)C(F)(F)F,Percent Effect,"30.3 µM, […]",-11.8%
COc1ccccc1CN1C[C@@H]2COC[C@]2(COc2cccnc2)C1.O=C(O)C(F)(F)F.O=C(O)C(F)(F)F,Percent Effect,"30 µM, 30.03 µM",-13.45%
COc1cc(N2C[C@@H]3COC[C@]3(COc3ncccc3F)C2)ncn1.O=C(O)C(F)(F)F.O=C(O)C(F)(F)F,Percent Effect,"30 µM, 30.03 µM",51.8%
Fc1cccc(CN2C[C@@H]3COC[C@]3(COCc3ccncc3)C2)c1.O=C(O)C(F)(F)F.O=C(O)C(F)(F)F,Percent Effect,"30 µM, 30.03 µM",-8.118%
COc1ccccc1CN1C[C@@H]2COC[C@]2(COCc2ccncc2)C1.O=C(O)C(F)(F)F.O=C(O)C(F)(F)F,Percent Effect,"30 µM, 30.03 µM",59.56%
